Assay results: PubChem BioAssay AID1508600 (Functional Genomics Laboratory (NCATS/FGL), 2020)
Screen size: about 53,000 sequences; about 3,700 (7%) were called active. Shown is part of a subset that was picked to be rich in actives. A number with no mark means an inactive call.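 How the source made its calls: active means gene knockdowns whose robust z-score for IL-1 alpha signal is at least 2 or at most -2, so actives lie on both sides; inactive means the rest.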

Test: Components of the Cytosolic LPS Sensing Pathway: Gene Identification via Genome-wide siRNA Screen;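 further: robust z of the log signal after scaling to non-targeting control siRNA wells of the plate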
Details: RAW264.7 macrophages, IL-1a HTRF, actives lie on both sides, screened at 100 nM (by protocol), cells primed 5 h with Pam3CSK4 first
Method in brief: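 Knockdown: 100 nM siRNA, 48h, RAW264.7. Stimulation: Pam3CSK4 5 h, then LipidA via TransIT-TKO 24 h. Output: supernatant IL-1a HTRF, negative-control-normalized, log robust z-score; viability by CellTiter-Glo.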

Row | Sequence | z-score
1 | GGGCAUUUUAACCAAAUGATT against Marchf11 | 0.544
2 | GGCAAGUUGACCGUGUUUUTT against Dtnb | -0.307
3 | GCAGAACCGCCAACCAACATT against Smarcc2 | -2.03 (active)
4 | GGAUUUAAUGGUAAAUCACTT against Relch | 0.034
5 | GGUUGUAAUAGCCUUAGCCTT against Rassf8 | -2.87 (active)
6 | GGAAUUCUUUCCAAACUGGTT against Steap1 | -0.0141
7 | GCUGGGAUGGUAUCGUUUCTT against Ripk2 | 0.559
8 | CCUGAUAAGCAAAUACGGCTT against Rep15 | -0.893
9 | CCACACACUGAUCAACGUGTT against Unc93b1 | 0.336
10 | GGGAGGUGCAGAUAGGAUUTT against Csrp1 | 0.912
11 | GGCAAUGAAUUUAACAAUCTT against Zfp874a | -0.351
12 | GGCUUAUGUGAUUUUGAUUTT against Gpr63 | -0.628
13 | GGGCUAAUGAGAUAGGUUUTT against Slc19a2 | 2.18 (active)
14 | GCAACCGCGUCACAUUGAATT against Bicc1 | 0.655
15 | CCUGAAUGGACAAACAGGATT against Gm6460 | -0.193
16 | CCUCAUUCAAGAAACCUCATT against Comtd1 | -1.13
17 | GGAAGGUGAUGAAGGAUCGTT against Fam118a | 0.0491
18 | CGAGCCCAUGUCAGAUCAGTT against Minar1 | -2.33 (active)
19 | GGGCGUGAUUUAUUUCUACTT against Mfsd6l | 1.45
20 | GGUCAGAGAAAUGAUGUCUTT against Osbpl11 | -1.77
21 | GGGCAUGAAUGGUUACUUATT against Mllt6 | 1.24
22 | GGACCAUGUGGACUUUAGCTT against Sema7a | -0.522
23 | GCCCUAGGAGGAACUGAGUTT against Olfr458 | -2.54 (active)

Row | Sequence | z-score
24 | GGAAGCUGUGCUGAAUGGUTT against Atp5l | 0.387
25 | CGGGAUAUCAUUCUCCAUATT against Lnpep | 0.62
26 | GGACUUGAUCCCAAAGCUGTT against Mrpl17 | -1.21
27 | GGAAGUCAACAAUGCAUUCTT against Olfr1451 | -0.133
28 | CAGGAAAUUAGCGAUGUGGTT against Abl2 | 0.206
29 | GGCAUUUCAACUGGACCCATT against Lamb1 | -2 (active)
30 | GGCAUUUCAUAGAGAGAAUTT against LTO1 | -2.21 (active)
31 | CCUUAAUCGCAUCAAAUUATT against Slc1a3 | 2.35 (active)
32 | GGAGAAAUUCAAAAGGAAUTT against Ms4a6d | -0.764
33 | GUACCUCAGAGCUCUGCAUTT against Helt | -0.292
34 | AUAUCAGACUGACAUAGCATT against Obox5 | 2.47 (active)
35 | CCAGAGCCCAAGCCAAGUUTT against Nanos3 | 0.639
36 | GGCCAAACAAGACCCAUCUTT against Ppil2 | -0.621
37 | GGUUGUGAUGUGGUGGUCATT against Mdh2 | 1.3
38 | GCACUCUCUACUCUAUUAATT against Ackr2 | 2.68 (active)
39 | GGUCGCACAAGGUAUUAUATT against AI661453 | -0.402
40 | GCGGCUCUUACGAGGUUUATT against Upk3a | 0.024
41 | GGUUUUGAGAUUGAAAGAATT against Myof | -0.344
42 | GGACAAAUGGUAUUGUAGUTT against Coa5 | -1.72
43 | GGCCAGAACUGUUCCAAUUTT against Cilp | 1.15
44 | GGCAUGGAAUAUGAUGUUATT against Nlrp9b | -1.72
45 | GGUUUCCAGUUAUCUUAAUTT against Glipr1l2 | 1.46
46 | GGAGUGAUUCAGUGAAAACTT against Iqcf3 | -0.289

Row | Sequence | z-score
47 | GGUGAUUUUCGAUAUACACTT against Dclre1b | 0.257
48 | GCAUGACCUCAGGUUUUCUTT against Il20rb | 1.57
49 | GGGCAGAAUGCCAGUGUACTT against Kif22 | -0.305
50 | GCCUAUGACUACCUCGAGUTT against Rhob | -2.01 (active)
51 | GCAACUUAAAGGCAUCUCCTT against Sntn | 1.53
52 | GGCGAGCAUCGCUAUUGACTT against Zcrb1 | 0.734
53 | GGUGGAGAAGAAAUCUAAGTT against Eif4g1 | -0.344
54 | GGCAUAAACCUUCUUGCUCTT against Ccl22 | -0.221
55 | GGGAGGGUGUGCAAAAGUUTT against Arl4d | 1.26
56 | GCCAACAGUACUUUGUUAATT against Chordc1 | 0.589
57 | GGCUUGAACACAAGAAAGCTT against Golim4 | -0.778
58 | GGGUAACAGUGGUGAACCUTT against Col1a1 | 2.08 (active)
59 | GCUUAUAAAGUAGUGGUUUTT against Wnt2b | -0.384
60 | GGCCAACUAGGGUGUUUGUTT against Tsx | 0.182
61 | GCAUGUCUCAACUAAGGACTT against Upk3b | 1.03
62 | CCCAAAGCUAUCAUAUCAATT against Aff4 | 0.508
63 | CCGUACGAUGAUAAUACCATT against Clec4a3 | 2.29 (active)
64 | GGAGAAGUAGAUGUAUAUGTT against Prkar1b | -1.4
65 | GGAAAAAAAAGUCUUCCUATT against Ttll6 | -0.0777
66 | GCUCAGUUUCUCAUGAAACTT against Tespa1 | 0.206
67 | CCUACUGGAGUCUCCUCUUTT against Tmem116 | 0.36
68 | GGUGGCGGGAGAUGUUUUUTT against Pex6 | 0.85
69 | CCGACAUUCAACAAGAUUUTT against Mta1 | -0.092
